About 83,000 compounds went through this panel and 20% of them were active in at least one assay; those are over-represented in the sample as a whole.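 Step 1: grow cells in 96-well plates. Step 2: add test compound at a single concentration. Step 3: incubate 48 h. Step 4: record percent growth.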 A number with no mark means an inactive call. Active and inactive are the calls of the source. Rule for the calls: active = growth percent below 10; inactive = the rest.
test system: MALME-3M melanoma; assay: NCI-60 one-dose screen, 48 h (100 = growth as untreated, 0 = no growth, -100 = all killed); conditions: 10 µM unless noted

SMILES	growth
Fc1ccc(C2=NN(c3ccccc3)C(c3sc(N(CCCl)CCCl)nc3Cl)C2)cc1 (configuration not stated)	102%
CC[C@H](C)[C@H](NC(=O)Nc1ccccc1)C(=O)N(C)[C@H](C[C@@H](OC(C)=O)c1nc(C(=O)N[C@@H](Cc2ccccc2)C[C@H](C)C(=O)OC)cs1)C(C)C	41.4%
c1ccc(CCN2CCCCC2Cc2ccccc2)cc1 (configuration not stated)	97.7%
CC(=O)O[C@H]1CCC2(C)C(=CCC3C2CCC2(C)/C(=N/OC(=O)c4ccc(N(CCCl)CCCl)cc4)CCC32)C1 (some centres not stated)	92.2%
O=C(N/N=C/c1ccc(N(CCCl)CCCl)cc1)c1cc(=O)[nH]c(=O)[nH]1	101%
O=[As]c1ccc(C(=O)c2ccc(Oc3ccccc3)cc2)cc1 (configuration not stated)	-66.2% (active)
O=[N+]([O-])c1cc([N+](=O)[O-])c(Cl)c(Cl)c1Cl	-48.1% (active)
Cc1cc(NC(=O)NCCOc2ccc(N3C(N)=NC(N)=NC3(C)C)cc2Cl)ccc1S(=O)(=O)F	53.3%
COc1ccc2c(c1)NC1=C(C(=O)OC1)C2c1cc(OC)c(OC)c(OC)c1 (configuration not stated)	21.7%
C=CCc1ccc(OC(=O)Cc2ccccc2)c(OC)c1	86.8%
CC(C)(O)/C=C/C(=O)[C@](C)(O)[C@H]1[C@H](O)C[C@@]2(C)[C@@H]3CC=C4[C@@H](C=C(O)C(=O)C4(C)C)[C@]3(C)C(=O)C[C@]12C	-66.5% (active)
C[C@]12CCc3sc(-c4ccc(Cl)cc4)nc3C1=CC[C@@H]1[C@@H]2CC[C@]2(C)C(=O)CC[C@@H]12	75%

Reference: PubChem BioAssay (NCI)
